For 47 compounds, % cells with GFP-LC3 spots and toxicity results are on record in PubChem BioAssay AID463193 (University of Pittsburgh Molecular Library Screening Center, 2010).

About 1,900 (1%) of roughly 190,000 compounds were called active.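 How the source made its calls: active means percentage of spot-positive cells more than 3 SD above its plate mean, without a fluorescence outlier flag or 80% toxicity; inconclusive means no clear call, values can overlap the other calls; inactive means the rest.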 Shown is part of a subset that was picked to be rich in actives.

The experiment is described as follows: autophagy modulators in MEF cells, primary screen, imaging, high-content, MEF GFP-LC3 (AID 463193).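 On % cells with GFP-LC3 spots: spot-positive cell cutoff set from DMSO-treated cells.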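 On toxicity: cell loss after 18 h compound exposure.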 The following applies: MEF GFP-LC3 puncta imaging, at 10 µM; % cells with GFP-LC3 spots: stronger effect = higher value; toxicity: measured here: cell loss, nuclei count.
`Cc1ccc(OCC(=O)Nc2ccc(-c3nc4ncccc4o3)cc2)cc1`: the % cells with GFP-LC3 spots is 13.3% (inactive) and the toxicity was -0.528%.
For the compound `C=CCC(C(=O)c1ccccc1)[N+](C)(C)CC=C` (centres undefined), the % cells with GFP-LC3 spots is 2.53% (inactive) and the toxicity is -14.3%.
As for `COC(=O)c1c(C)[nH]c(C)c1-c1ccc([N+](=O)[O-])cc1`, the % cells with GFP-LC3 spots was 18.2% (inactive) and the toxicity was found to be 38.9%.
Regarding `COc1ccc(CC(=O)Nc2ccc(C(=O)NC(C)(C)C)cc2)cc1`, the % cells with GFP-LC3 spots is 6.06% (inactive) and the toxicity is -0.0115%.
For the compound `CCCc1[nH]nc2c1C(c1c(C)nn(-c3ccccc3)c1Cl)C(C#N)=C(N)O2` (centres undefined), the % cells with GFP-LC3 spots was 16.1% (inactive) and the toxicity came out at 24.7%.
For the compound `CCc1nn(-c2cc(Oc3cccc4ccccc34)nc(-c3ccccc3)n2)c(N)c1C#N`, the % cells with GFP-LC3 spots is 19.2% (active) and the toxicity is -18%.
For the compound `Cc1ccc(-c2nnc(-c3ccc(NC(=O)c4cccs4)cc3)o2)cc1`, the % cells with GFP-LC3 spots is 9.58% (inactive) and the toxicity is -19.8%.
Turning to `CCOC(=O)N1CCN(S(=O)(=O)c2ccc(C(=O)Nc3ccc(F)cc3F)cc2)CC1`, the % cells with GFP-LC3 spots is 13.1% (active) and the toxicity worked out at 35.6%.
`COc1ccc(/C=C/C(=O)NC(=S)NN2CCCCC2c2cccnc2)cc1` (centres undefined): the % cells with GFP-LC3 spots was 2.8% (inactive) and the toxicity is 2.51%.
On to `COc1cccc2sc(Nc3nc(C)c(C(C)=O)s3)nc12`, for which the % cells with GFP-LC3 spots was 21.8% (active) and the toxicity came out at 46.9%.
For `CC(=O)C1(C)N(O)C(C)(C)C(c2cccs2)=[N+]1[O-]` (centres undefined), the % cells with GFP-LC3 spots was 3.17% (inactive) and the toxicity is -3.76%.
Take `CC(C)(C)NC(=O)NC(=O)CN1CCC(Cc2ccccc2)CC1`: the % cells with GFP-LC3 spots is 8.11% (active) and the toxicity stood at 52.4%.
For `COC(=O)N/N=C/c1ccc(/C=N/NC(=O)OC)cc1`, in that order: 0.31% (inactive) and -3.93%.
For `Cc1ccc(/C([O-])=C(/C(=S)NCc2ccco2)[n+]2ccccc2)cc1[N+](=O)[O-]`, the % cells with GFP-LC3 spots was 1.01% (inactive) and the toxicity is 4.63%.
With `Cc1cc(C)c2c(n1)nn1c(N3CCOCC3)cc(C)nc21`, the % cells with GFP-LC3 spots is 8.07% (inactive) and the toxicity was 5.9%.
Consider `Cc1ccc(Nc2nc(CSc3nnnn3-c3ccccc3)cc(=O)[nH]2)cc1`, for which the % cells with GFP-LC3 spots is 3.58% (inactive) and the toxicity was found to be 2.22%.
For `CCNC(=O)COC(=O)/C=C/c1c(C)nn(Cc2cccc(OC)c2)c1Cl` the same measures were 10.7% (inactive) and 15.5%.
For `Cc1nc(Nc2ccc3c(c2)OCCO3)c2nnn(Cc3ccccc3Cl)c2n1`, in that order: 8.6% (inactive) and 4.03%.
`O=C(/C=C/c1ccc(Cl)cc1)Nc1ccc(Br)cn1`: the % cells with GFP-LC3 spots is 20.4% (inactive) and the toxicity was 30.5%.
For `O=C(Nc1ccccc1C(=O)N1CCCCCC1)c1ccccc1Cl`, the % cells with GFP-LC3 spots is 43.8% (active) and the toxicity is -8.81%.
`COC(=O)c1ccccc1NC(=O)c1cncc(Br)c1`: the % cells with GFP-LC3 spots is 6.11% (inactive) and the toxicity is -8.54%.
For `CCN1CCN(CC(=O)Nc2sc3c(c2C#N)CCC3)CC1` the same measures were 2.15% (inactive) and 4.77%.
As for `C=CCNC(=O)CCCOc1cccc(C)c1`, the % cells with GFP-LC3 spots is 10.7% (inactive) and the toxicity stood at 16.1%.
Take `CN(C)/N=C/c1cc(Cl)cc([N+](=O)[O-])c1O`: the % cells with GFP-LC3 spots was 9.47% (inactive) and the toxicity worked out at -11.7%.
For `COC(=O)c1nc2n(n1)C(c1ccc([N+](=O)[O-])cc1)C(C(=O)Nc1ccc(Cl)cc1)=C(C)N2` (centres undefined), in that order: 5.34% (inactive) and -5.39%.
As to `CC1(C)CCCC2=C1CC1C(=O)N(c3ccccc3)C(=O)C1C2` (centres undefined), the % cells with GFP-LC3 spots was 3.25% (inactive) and the toxicity was 1.28%.
Turning to `O=C1/C(=C\c2cccnc2)CN(Cc2ccccc2)C/C1=C\c1cccnc1`, the % cells with GFP-LC3 spots is 52.1% (active) and the toxicity was determined as -17.6%.
`O=C(COc1ccc(Cl)cc1)N1CCN(c2cccc(C(F)(F)F)c2)CC1`: the % cells with GFP-LC3 spots was 9.65% (inactive) and the toxicity came out at -3.29%.
For `COc1ccc(NC(=O)CN(C)CC(=O)Nc2cccc(C(F)(F)F)c2)cc1`, the % cells with GFP-LC3 spots was 2.37% (inactive) and the toxicity amounted to 1.34%.
For `CSc1ncnc2sc(C)c(C)c12` the same measures were 10.2% (inactive) and 24.5%.
Take `COCCN(CCOC)C(=S)Nc1ccccc1Cl`: the % cells with GFP-LC3 spots is 8.84% (inactive) and the toxicity came to -8.3%.
Consider `COc1ccccc1Nc1ncnc2c1oc1ccccc12`, for which the % cells with GFP-LC3 spots is 5.61% (inactive) and the toxicity is 1.55%.
On to `CCCN(CCC)C(=S)Nc1cc(C(=O)OC)ccc1C(=O)OC`, for which the % cells with GFP-LC3 spots is 12.3% (inactive) and the toxicity was determined as -2.2%.
On to `CCOC(=O)c1c(NC(=O)Cn2nc(C(F)(F)F)cc2C)sc2c1CCC2`, for which the % cells with GFP-LC3 spots is 7.63% (inactive) and the toxicity is 0.444%.
Consider `Cc1ccc(NC(=O)CN2CCCCC2)c2c1CC(C)(C)O2`, for which the % cells with GFP-LC3 spots was 4.85% (inactive) and the toxicity stood at -23.6%.
Regarding `C/C(=N/O)c1ccc(N2C(=O)C3C4C=CC(C3C2=O)C2C3C(=O)N(c5ccc(/C(C)=N/O)cc5)C(=O)C3C42)cc1` (centres undefined), the % cells with GFP-LC3 spots was 11.7% (inactive) and the toxicity was determined as 14.4%.
For the compound `COc1ccc2c(c1)CCc1c(C(=O)N3CCCC3)noc1-2`, the % cells with GFP-LC3 spots is 25.2% (active) and the toxicity amounted to 71.1%.
For the compound `O=C(NCCOc1ccccc1F)Nc1ccc(Br)cc1`, the % cells with GFP-LC3 spots was 8.91% (inactive) and the toxicity is 10.2%.
For `N=c1c2c(-c3ccccc3)c(-c3ccccc3)n(Cc3ccccc3)c2ncn1CCCO`, in that order: 32% (active) and 9.38%.
For `Nc1nc(NC(=O)/C=C/c2ccccc2)nn1-c1ccccc1`, the % cells with GFP-LC3 spots is 7.01% (inactive) and the toxicity was 2.03%.
Turning to `Cc1cc([N+](=O)[O-])nn1Cc1ccc(F)cc1`, the % cells with GFP-LC3 spots was 11.8% (inactive) and the toxicity turned out to be 3.65%.
In the case of `CCOC(=O)Cc1ncccc1C(=O)Nc1ccc(OC)cc1`, the % cells with GFP-LC3 spots was 2.71% (inactive) and the toxicity was -9.63%.
For `COc1ccccc1CNC(=O)Cn1cc2c(n1)CCCC2`, in that order: 15.2% (active) and 6.76%.
Consider `COc1ccc(C(=O)Nc2ccc(F)cc2F)cc1`, for which the % cells with GFP-LC3 spots is 8.35% (inactive) and the toxicity was found to be 1.69%.
In the case of `COc1ccc(-c2[nH]ncc2CN(C)Cc2cccnc2)c(F)c1`, the % cells with GFP-LC3 spots is 3.28% (inactive) and the toxicity worked out at 15.9%.
On to `COc1ccc(-c2csc(Nc3ccc(O)cc3)n2)cc1`, for which the % cells with GFP-LC3 spots is 16.2% (active) and the toxicity was determined as 17.3%.
For `O=C1CCC(=O)N1c1ccc(NCCc2ccccc2F)c([N+](=O)[O-])c1`, in that order: 1.23% (inactive) and 31.5%.
